# Data: ChEMBL document CHEMBL3988442, “University of Dundee, Small-Polar-MMV Screening Library” (2021)
# In all, about 69,000 compounds went through this assay and about 1,000 (1.4%) showed an effect of 50% or more. What follows is part of a selection rich in strong results, with near analogues and random picks from the rest.
# Test system: Leishmania donovani
# Experiment: Leishmania intramacrophage assay
# Assay type: functional, organism-based
# Parameters: scale not given: in the data most compounds retested in dose-response had high values
structure (smiles),measurement,setting,value
COCc1cccc(NS(=O)(=O)c2cc(C(=O)O)cs2)c1,Percent Effect,"30 µM, 30.03 µM",36.6%
CCNc1ncc2c(n1)CN(c1ccc(OC(F)(F)F)cc1)C2=O,Percent Effect,"30.3 µM, […]",23.96%
OC1(CNCc2ccc(F)c(C(F)(F)F)c2)CCOC1 (stereo unspecified),Percent Effect,"30.3 µM, […]",25.18%
CN1CCC(O)(CNCc2ccc(F)c(C(F)(F)F)c2)CC1,Percent Effect,"30.3 µM, […]",85.74%
OC1(CNCc2ccc(F)c(C(F)(F)F)c2)CCSCC1,Percent Effect,"30.3 µM, […]",40.38%
CC(C)N1CCN(c2ccc3ccc(C(=O)NC4CCCC4)cn23)CC1.O=C(O)C(F)(F)F,Percent Effect,"30.3 µM, […]",37.85%
N#Cc1cc(F)c(NCCCOCC2CCOC2)c(F)c1 (stereo unspecified),Percent Effect,"30.3 µM, […]",29.08%
CCc1c(C)nc(C)nc1N1C[C@@H](CN(C)CCN(C)C)[C@@H](CO)C1,Percent Effect,"30.3 µM, […]",30.66%
CCc1c(C)nc(C)nc1N1C[C@@H](CN(CC)CCO)[C@@H](CO)C1,Percent Effect,"30.3 µM, […]",-0.6836%
CCc1c(C)nc(C)nc1N1C[C@@H](CN(C)C)[C@@H](CO)C1,Percent Effect,"30.3 µM, […]",54.47%
Cn1ccnc1CN1C[C@@H](CN2CCCC2)[C@@H](CO)C1,Percent Effect,"30.3 µM, […]",30.27%
CCN1CC[C@]2(CN(Cc3nccs3)C[C@H]2c2ccccc2)C1=O.O=C(O)C(F)(F)F,Percent Effect,"30.3 µM, […]",23.61%
COc1ccc(-c2n[nH]c(C)c2CC(=O)NCCN2CCOCC2)cc1,Percent Effect,"30.3 µM, […]",-10.63%
Cc1noc(C)c1CS(=O)(=O)C(C)C(=O)N(C)c1ccccc1 (stereo unspecified),Percent Effect,"30.3 µM, […]",39.61%
Cc1noc(CS(=O)(=O)C(C)C(=O)N(C)c2ccccc2)n1 (stereo unspecified),Percent Effect,"30.3 µM, […]",12.83%
Cc1cc(CS(=O)(=O)C(C)C(=O)N(C)c2ccccc2)on1 (stereo unspecified),Percent Effect,"30.3 µM, […]",59.375%
Cc1cc(C)n(CC2CN(Cc3cc(C)on3)CCO2)n1 (stereo unspecified),Percent Effect,30 µM,28.82%
O=C(CN1CCOCS1(=O)=O)NCc1ccccc1,Percent Effect,"30.3 µM, […]",-15.82%
COC1COC2(CCN(Cc3ccc4c(c3)OCO4)CC2)C1.O=C(O)C(F)(F)F (stereo unspecified),Percent Effect,"30.3 µM, […]",2.758%
CC(C)OCCCN1CCCC(c2nc3ccccc3n2C(C)C)C1 (stereo unspecified),Percent Effect,"30 µM, 30.03 µM",51.41%
CC(C)n1c(C2CCCN(CCS(C)(=O)=O)C2)nc2ccccc21 (stereo unspecified),Percent Effect,"30 µM, 30.03 µM",13.25%
CC(C)n1c(C2CCCN(CC(N)=O)C2)nc2ccccc21 (stereo unspecified),Percent Effect,"30.3 µM, […]",0.009374%
CC(C)c1noc(OCc2cccc(C#N)c2)n1,Percent Effect,"30.3 µM, […]",36.94%
CN1CCN(Cc2noc(-c3cc(-c4ccccc4F)n[nH]3)n2)CC1,Percent Effect,"30.3 µM, […]",-14.35%
c1cc2c(cc1-n1nc(C3CC3)nc1-c1csnn1)OCCO2,Percent Effect,"30.3 µM, […]",-0.4467%
CC(CNC(=O)c1c[nH]nn1)Oc1ccc(Cl)cc1 (stereo unspecified),Percent Effect,"30.3 µM, […]",-48.71%
c1cc(C2CCN(c3ncnc4c3CCNCC4)CC2)ccn1,Percent Effect,"30.3 µM, […]",3.191%
Clc1cccc(C2CCN(c3ncnc4c3CCNC4)C2)c1 (stereo unspecified),Percent Effect,"30.3 µM, […]",76.01%
c1ccc(C2CCCN(c3ncnc4c3CCNC4)CC2)cc1 (stereo unspecified),Percent Effect,"30.3 µM, […]",74.19%
c1ccc2c(c1)CN(c1ncnc3c1CCNC3)CCO2,Percent Effect,"30.3 µM, […]",24.34%
c1ccn2c(C3CCCN(c4ncnc5c4CCNC5)C3)nnc2c1 (stereo unspecified),Percent Effect,"30.3 µM, […]",-1.091%
c1ccc(C2CCN(c3ncnc4c3CCNC4)CC2)cc1,Percent Effect,"30.3 µM, […]",29.27%
N#Cc1cc(C(F)(F)F)ccc1NCC1CCS(=O)(=O)CC1,Percent Effect,"30.3 µM, […]",3.711%
O=C(c1cc[nH]n1)N1CCC(c2cc(Nc3ccccn3)n[nH]2)CC1,Percent Effect,"30.3 µM, […]",6.823%
Cc1ccc(NC2CCN(C(=O)c3cccc4[nH]ncc34)CC2)nn1,Percent Effect,"30.3 µM, […]",16.62%
Cc1cc(CCC(=O)N2CC[C@H](O)C2)ccc1Br,Percent Effect,"30.3 µM, […]",-18.41%
Cc1ccccc1C(C)CC(=O)N1CC[C@H](O)C1 (stereo partly specified),Percent Effect,"30.3 µM, […]",50.74%
COc1ccccc1C(C)CC(=O)N1CC[C@H](O)C1 (stereo partly specified),Percent Effect,"30.3 µM, […]",5.433%
COCCNc1ccccc1CNC(=O)NCc1cnc(C)s1,Percent Effect,"30.3 µM, […]",19.41%
c1cnn(CC2CCCN2Cc2nc(-c3ccoc3)no2)c1 (stereo unspecified),Percent Effect,"30 µM, 30.03 µM",-37.38%
Cn1nc(C(=O)NCc2ccccc2C(F)(F)F)c2c1CCS(=O)(=O)C2,Percent Effect,"30.3 µM, […]",36.38%
CCN1CC2(CCCCN2C(=O)c2ccsc2)CC1=O (stereo unspecified),Percent Effect,"30.3 µM, […]",22.42%
C=C1C(C)(C)[C@H]2CC[C@]1(C(=O)N1CCC(Cn3cc(CO)nn3)CC1)C2,Percent Effect,"30.3 µM, […]",-11.33%
Cc1nc(CN2CCC23CCN(Cc2ccco2)CC3)cs1,Percent Effect,"30.3 µM, […]",53.61%
Cc1nc(CN2CCC23CCN(Cc2ccoc2)CC3)cs1,Percent Effect,"30.3 µM, […]",63.43%
Cc1nc(CN2CCC3(C2)CN(C(=O)c2ccc[nH]2)C3)cs1,Percent Effect,"30.3 µM, […]",35.81%
Cc1nc(CN2CCC23CCN(C(=O)c2ccco2)CC3)cs1,Percent Effect,"30.3 µM, […]",26.24%
Cc1nc(CN2CCC3(C2)CN(Cc2ccco2)C3)cs1,Percent Effect,"30.3 µM, […]",58.57%
Cc1nc(CN2C(=O)CCC23CCN(Cc2ccco2)CC3)cs1,Percent Effect,"30.3 µM, […]",23.38%
Cc1nc(CN2CCC3(CCCN(Cc4ccoc4)C3)C2=O)cs1.O=C(O)C(F)(F)F.O=C(O)C(F)(F)F (stereo unspecified),Percent Effect,"30.3 µM, […]",15.73%
Cc1nc(CN2CCN(C(=O)CCc3ccco3)CC2)cs1,Percent Effect,30 µM,15.52%
Cc1nc(CN2C(=O)CCC23CCN(Cc2ccoc2)CC3)cs1.O=C(O)C(F)(F)F.O=C(O)C(F)(F)F,Percent Effect,"30.3 µM, […]",9.105%
CCCc1nc(CN(CC)C(=O)c2ccc3ncsc3c2)no1,Percent Effect,"30.3 µM, […]",-29.17%
COc1ccc(-c2nccn2CC(O)CN2CCCC2)c(F)c1 (stereo unspecified),Percent Effect,"30.3 µM, […]",5.05%
COc1ccc2cnn(CC(=O)NC3CCCCC3)c(=O)c2c1OC,Percent Effect,"30.3 µM, […]",14.43%
CNS(=O)(=O)CCn1cc(-c2ccc(OC)c(OC)c2)nn1,Percent Effect,"30.3 µM, […]",27.44%
CCn1cc2c(n1)C(COC)CN(C(=O)COc1ccccc1C)C2 (stereo unspecified),Percent Effect,"30 µM, 30.03 µM",-0.4533%
CC(C)c1ncncc1C(=O)N1CCN(Cc2ccccn2)CC1,Percent Effect,30 µM,24.52%
NC(=O)c1cccc(OCC(=O)NS(=O)(=O)c2ccc3c(c2)CCC3)c1,Percent Effect,30 µM,8.199%
Cc1nn(C)c(N2CCOCC2)c1CNC1COc2ccccc2C1 (stereo unspecified),Percent Effect,30 µM,6.69%
CC(=O)NCCCc1ncnn1-c1cccc(Cl)c1,Percent Effect,"30.3 µM, […]",-4.184%
O=C(NCCC(=O)N1CCCc2ccccc21)c1c(O)cc(F)cc1F,Percent Effect,"30 µM, 30.03 µM",50.32%
O=C(NCCC(=O)N1CCCc2ccccc21)c1c(F)cccc1F,Percent Effect,30 µM,15.29%
O=C(NCC(=O)N1CCCc2ccccc21)c1c(O)cc(F)cc1F,Percent Effect,30 µM,16.08%
Cc1ccc(CN2C[C@@H]3[C@@H](C(=O)NCC(C)C)CCS(=O)(=O)[C@@H]3C2)cc1.O=C(O)C(F)(F)F,Percent Effect,"30.3 µM, […]",-6.029%
CCc1nnc(SCC(=O)Nc2cc(C(C)(C)C)nn2C)[nH]1,Percent Effect,"30.3 µM, […]",21.82%
CCc1cc(NC2CCN(CC(N)=O)CC2)nc(N2CCCCC2)n1,Percent Effect,"30.3 µM, […]",55.44%
CCc1cc(NC2CCS(=O)(=O)CC2)nc(N2CCCCC2)n1,Percent Effect,"30.3 µM, […]",-6.887%
CCc1cc(NCC(N)=O)nc(N2CCCCC2)n1,Percent Effect,"30.3 µM, […]",21.93%
CCc1ccsc1C(=O)N1CCS(=O)(=O)CC1,Percent Effect,"30.3 µM, […]",9.315%
CCc1ccsc1C(=O)N1CCN(C(=O)c2ccc(C)o2)CC1,Percent Effect,"30.3 µM, […]",56.23%
COC(=O)c1sccc1CN1CCN(C(=O)c2ccc(C)o2)CC1,Percent Effect,"30.3 µM, […]",23.22%
O=C(c1ccc2[nH]c(=O)[nH]c2c1)N1CCC(Nc2cccnn2)CC1,Percent Effect,30 µM,-0.4678%
Oc1ccc(Br)c(CNc2cccc(-c3nnc[nH]3)c2)c1,Percent Effect,"30.3 µM, […]",51.72%
c1cc(NCc2ccsc2)cc(-c2nnc[nH]2)c1,Percent Effect,"30.3 µM, […]",34.15%
Oc1c(F)cc(CNc2cccc(-c3nnc[nH]3)c2)cc1F,Percent Effect,"30.3 µM, […]",16.51%
CN(CCO)C(=O)Nc1ccn(-c2cccc(C(F)(F)F)c2)n1,Percent Effect,"30.3 µM, […]",13.55%
Cc1nc2n(n1)CC(NCc1csc(-c3ccsc3)n1)CC2 (stereo unspecified),Percent Effect,30 µM,1.329%
O=C(NC[C@H]1OC[C@@H](NC2COC2)[C@@H]1O)c1cccs1,Percent Effect,"30.3 µM, […]",17.79%
Cc1ccc2c(c1)C(=O)NCC1(CCN(C(=O)c3ccccn3)CC1)O2,Percent Effect,"30.3 µM, […]",39.06%
Cc1ccc2c(c1)C(=O)NCC1(CCN(C(=O)c3ccnn3C)CC1)O2,Percent Effect,"30.3 µM, […]",23.56%
Cc1ccc2c(c1)C(=O)NCC1(CCN(C(=O)c3cc(C)no3)CC1)O2,Percent Effect,"30.3 µM, […]",77.82%
Cc1cccc(C)c1OC1CN(C(=O)C2CC(=O)N(C(C)(C)C)C2)C1 (stereo unspecified),Percent Effect,"30.3 µM, […]",48.27%
CN1C(=O)C(c2ccccc2)CC12CCN(CCN)CC2 (stereo unspecified),Percent Effect,"30.3 µM, […]",16.5%
CCc1cc(NCCCOC2CCN(C)CC2)ncn1,Percent Effect,"30.3 µM, […]",-6.301%
CCc1cc(NCCCN(C)C2CCCC2)ncn1,Percent Effect,"30.3 µM, […]",22.72%
CCc1cc(NCCCOC2CCCC2)ncn1,Percent Effect,"30.3 µM, […]",51.18%
Cn1ccc(CN2CCC3(CCCN3CC3CC3)CC2)n1.O=C(O)C(F)(F)F.O=C(O)C(F)(F)F,Percent Effect,"30.3 µM, […]",41.38%
O=C(CC1CN(Cc2ccccc2)CCO1)NC1CCSCC1 (stereo unspecified),Percent Effect,"30.3 µM, […]",18.94%
Cc1ccc(CC(=O)N(C)CC2(O)CCN(c3ccccn3)C2)s1 (stereo unspecified),Percent Effect,"30 µM, 30.03 µM",24.75%
CC(=O)c1cnc(NCCN2CCCC(c3ccccc3)C2)nc1C (stereo unspecified),Percent Effect,"30.3 µM, […]",-39.73%
O=C(C1CCOC1)N1CCN(CC(F)(F)F)c2ccccc21 (stereo unspecified),Percent Effect,"30.3 µM, […]",25.18%
O=C(C1COCCO1)N1CCN(CC(F)(F)F)c2ccccc21 (stereo unspecified),Percent Effect,"30.3 µM, […]",56.8%
O=C(C1CCCOC1)N1CCN(CC(F)(F)F)c2ccccc21 (stereo unspecified),Percent Effect,"30.3 µM, […]",-20.84%
CC(C)Cc1cc(CN2C[C@H]3CC[C@@H]2CN(Cc2cscn2)C3)n[nH]1,Percent Effect,"30.3 µM, […]",2.738%
CC(C)(C)c1cc(CN2C[C@H]3CC[C@@H]2CN(Cc2cscn2)C3)n[nH]1,Percent Effect,"30.3 µM, […]",99.99%
CC(C)(C)c1cc(CN2C[C@@H]3CC[C@H](C2)N(Cc2ccccn2)C3)n[nH]1,Percent Effect,"30.3 µM, […]",9.516%
CCCc1n[nH]c(C2CN(C(=O)c3ccco3)CCO2)n1 (stereo unspecified),Percent Effect,"30 µM, 30.03 µM",22.5%
Cc1nc2c(c(NCCCN3CCOCC3)n1)CCN(C)C2,Percent Effect,"30.3 µM, […]",22.12%
CCN(CC)CCCNc1nc(C)nc2c1CCN(C)C2.O=C(O)CC(O)(CC(=O)O)C(=O)O,Percent Effect,"30.3 µM, […]",53.93%
Cc1nc2c(c(NCCN3CCOCC3)n1)CCN(C)C2,Percent Effect,"30.3 µM, […]",32.47%
